Results published in PubChem BioAssay (Tox21).
Results filed as inconclusive are left out. Active and inactive are the calls of the source. Unless noted, calls follow the shape of the full dose curve.

Assays:
[1] = Nuclear factor erythroid 2-related factor 2/antioxidant responsive element (Nrf2/ARE) small molecule agonists: qHTS cell viability counter screen in human keratinocytes (AID 1919968; active = well fitted curve in the direction sought with a large enough effect in the repeat runs; an effect the other way counts as inactive or inconclusive; also: nearly all actives have a fitted effect of over 55% in size); settings: KeratinoSens HaCaT ARE cells viability, CellTiter-Fluor, 24 h; series mostly up to 92.4 µM
Procedure, shortened: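 Stably transfected HaCaT (KeratinoSens), 1,500/well. Test agents in DMSO were applied for 23 h, 37 C/5% CO2. CellTiter-Fluor was incubated 1 h before the fluorescence read.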

[2] = Nuclear factor erythroid 2-related factor 2/antioxidant responsive element (Nrf2/ARE) small molecule agonists: luciferase reporter gene qHTS assay in human keratinocytes (AID 1919969); settings: KeratinoSens HaCaT ARE-luciferase, luminescence, 24 h; series mostly up to 92.4 µM; also: nearly all actives have a fitted effect of over 35% in size
[3] = target: Gonadotropin-releasing hormone receptor (Homo sapiens) (UniProt P30968); assay: Human gonadotropin-releasing hormone receptor (GnRHR) small molecule agonists, calcium flux assay in GnRHR-HEK293 cells (AID 1920063); settings: calcium flux fluorescence, agonist mode; series mostly up to 57.6 µM; also: nearly all actives have a fitted effect of over 35% in size
Procedure, shortened: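 Stable human GnRHR HEK293 line. 18 h plating, then calcium dye for 1 h at 37 C. Agonist-mode compound addition from DMSO stocks; fluorescence monitored 3 min.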

[4] = target: KiSS-1 receptor (Homo sapiens) (UniProt Q969F8); assay: Human kisspeptin (KISS1R) small molecule agonists, calcium flux assay in KISS1R-HEK293 cells (AID 1920064; active = well fitted curve in the direction sought with a large enough effect in the repeat runs; an effect the other way counts as inactive or inconclusive); settings: KISS1R-HEK293, calcium flux fluorescence, agonist; series mostly up to 76.8 µM
Procedure, shortened: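 After overnight (18 h) culture at 37 C/5% CO2, human KISS1R-HEK293 cells received calcium dye for 1 h, then test compound; emission at 540 nm (excitation 480 nm) was tracked for 3 min.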

[5] = G protein-coupled receptor (GPCR) small molecule agonists, calcium flux assay: HEK293 wild type cell line counter screen (AID 1920065); settings: HEK293 WT calcium flux, fluorescence, agonist mode; series mostly up to 57.6 µM
Procedure, shortened: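 Following 18 h incubation at 37 C/5% CO2, plates got calcium dye for 1 h; compounds, ATP or DMSO were then pinned in and fluorescence followed kinetically (480/540 nm).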

[6] = p53 small molecule agonists, cell-based qHTS assay with human liver microsomes (AID 1963577); settings: HCT-116 p53RE-bla with human liver microsomes, ratio, 16 h; series mostly up to 66 µM;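 also: p53 response element beta-lactamase reporter cells with liver microsomes plus NADPH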
Procedure, shortened: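 In this qHTS, p53 response-element beta-lactamase cells receive test compound together with a microsome/NADPH activating system (0.5 mg/mL final each) and are incubated 16 h at 37 C before LiveBLAzer fluorescence detection.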

[7] = p53 small molecule agonists, cell-based qHTS assay with rat liver microsomes (AID 1963578); settings: HCT-116 p53RE-bla, beta-lactamase ratio, 16 h; series mostly up to 66 µM
Procedure, shortened: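 Agonist mode in p53RE-bla reporter cells, with compounds co-incubated 16 h at 37 C alongside 0.5 mg/mL rat liver microsomes and 0.5 mg/mL NADPH (final), followed by a 2 h LiveBLAzer detection step.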

[8] = p53 small molecule agonists, cell-based qHTS assay with human liver microsomes: qHTS cell viability counter screen (AID 1963579); settings: p53RE-bla HCT-116 viability, ATP luminescence, 16 h, HLM; series mostly up to 66 µM; also: nearly all actives have a fitted effect of over 45% in size
Procedure, shortened: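 Metabolically activated exposure: compounds, human liver microsomes and NADPH (0.5 mg/mL final apiece) were added to p53RE-bla cells seeded 5 h earlier, left 16 h at 37 C, and then assessed for viability by CellTiter-Glo luminescence.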

[9] = p53 small molecule agonists, cell-based qHTS assay with rat liver microsomes: qHTS cell viability counter screen (AID 1963580); settings: p53RE-bla HCT-116 + rat microsomes, ATP viability, 16 h; series mostly up to 66 µM; also: nearly all actives have a fitted effect of over 45% in size
Procedure, shortened: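 Counter screen for cytotoxicity under metabolic activation: rat liver microsomes and NADPH, 0.5 mg/mL final each, added with compounds to p53RE-bla HCT-116 cells; 16 h at 37 C, then ATP luminescence read.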

[10] = p53 small molecule agonists, cell-based qHTS assay: qHTS cell viability counter screen (AID 1963581); settings: p53RE-bla HCT-116 viability, ATP luminescence, 16 h; series mostly up to 66 µM; also: nearly all actives have a fitted effect of over 45% in size
Procedure, shortened: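 qHTS counter screen: 16 h compound exposure at 37 C of p53RE-bla HCT-116 cells (4,000 per well, seeded 5 h prior), cell viability by ATP luminescence.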

[11] = p53 small molecule agonists, cell-based qHTS assay (AID 1963582; active = well fitted activation curve with a large enough effect in the signal ratio in the repeat runs, not every such curve was filed as active; the % refers to the signal ratio); settings: HCT-116 p53RE-bla reporter, beta-lactamase FRET ratio, 16 h; series mostly up to 66 µM
Procedure, shortened: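 Measured: fluorescence from cleaved LiveBLAzer substrate. System: p53RE-bla cells, 16 h compound treatment at 37 C, 2 h substrate step at room temperature.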

[12] = target: 5-hydroxytryptamine receptor 2A (Homo sapiens) (UniProt P28223); assay: 5-hydroxytryptamine receptor 2A (HTR2A) small molecule antagonists, cell-based qHTS assay (AID 1963586); settings: HTR2A-CHO cells, DOI-induced calcium flux, fluorescence; series mostly up to 61.5 µM; also: nearly all actives have a fitted effect of over 45% in size
Procedure, shortened: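 CHO cells stably expressing human HTR2A were plated for 18 h at 37 C, then loaded with calcium dye for 1 h. Compounds were preincubated 5 min at room temperature before DOI (4 nM solution) was added. Kinetic fluorescence was read for 3 min.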

[13] = target: 5-hydroxytryptamine receptor 2A (Homo sapiens) (UniProt P28223); assay: 5-hydroxytryptamine receptor 2A (HTR2A) small molecule agonists, cell-based qHTS assay (AID 1963587); settings: HTR2A-CHO cells, calcium flux fluorescence, agonist mode; series mostly up to 76.8 µM; also: nearly all actives have a fitted effect of over 30% in size
Procedure, shortened: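 HTR2A-CHO cells, plated 18 h at 37 C/5% CO2, dye-loaded 1 h at 37 C; compounds in DMSO added by pin tool (agonist mode). Intracellular calcium flux read as kinetic fluorescence on FDSS over 2 min at 1 s intervals.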

[14] = target: Muscarinic acetylcholine receptor M1 (Homo sapiens) (UniProt P11229); assay: Cholinergic receptor muscarinic 1 (CHRM1) small molecule antagonists, cell-based qHTS assay (AID 1963588); settings: CHRM1-CHO antagonist mode, calcium flux fluorescence; series mostly up to 61.5 µM; also: nearly all actives have a fitted effect of over 40% in size
Procedure, shortened: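 Compounds were tested at 15 concentrations in three independent runs. Dye-loaded CHRM1-CHO cells were exposed 5 min at room temperature before stimulation by acetylcholine added at 50nM. Intracellular calcium was read kinetically on FDSS for 3 min.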

[15] = target: Muscarinic acetylcholine receptor M1 (Homo sapiens) (UniProt P11229); assay: Cholinergic receptor muscarinic 1 (CHRM1) small molecule agonists, cell-based qHTS assay (AID 1963589); settings: CHRM1-CHO cells, agonist mode, calcium flux fluorescence; series mostly up to 76.8 µM; also: nearly all actives have a fitted effect of over 35% in size
Procedure, shortened: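 Kinetic fluorescence (1 s intervals) of calcium-sensitive dye in human M1 CHO cells after compound addition; cells pre-incubated 18 h at 37 C/5% CO2 and dye-loaded 1 h.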

[16] = cAMP Responsive Elements (CRE) small molecule agonists, cell-based qHTS assay (AID 1963590); settings: CRE-bla HEK293T, beta-lactamase FRET ratio, 3 h; series mostly up to 92.4 µM
Procedure, shortened: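 Test agents in DMSO were incubated 3 h at 37 C/5% CO2 with CRE-bla HEK 293T cells seeded 18 h earlier; LiveBLAzer B/G FRET substrate was added and read after 2 h at room temperature.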

[17] = cAMP Responsive Elements (CRE) small molecule antagonists, cell-based qHTS assay (AID 1963591; active = well fitted inhibition curve with a large enough effect in the signal ratio in the repeat runs, not every such curve was filed as active; the % refers to the signal ratio); settings: CRE-bla HEK293T, beta-lactamase FRET ratio; series mostly up to 92.4 µM
Procedure, shortened: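 Reporter line CRE-bla HEK 293T in dialyzed-FBS DMEM; cells preincubated 18 h, treated 3 h with compound plus NKH477 (0.25 uM final); LiveBLAzer FRET, 2 h RT.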

[18] = target: Beta-2 adrenergic receptor (Homo sapiens) (UniProt P07550); assay: Adrenergic beta2 receptor (ADRB2) small molecule antagonists, cell-based qHTS assay (AID 1963592); settings: CHO-ADRB2 cells, isoproterenol-stimulated cAMP HTRF ratio, 0.5 h; series mostly up to 92.4 µM; also: nearly all actives have a fitted effect of over 50% in size
Procedure, shortened: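 Assay format: CHO-ADRB2 cells, 18-20hr seeding at 37C/5% CO2, then compound plus 1nM isoproterenol agonist mix for 0.5hr RT. Homogeneous time-resolved fluorescence cAMP detection after 1hr, expressed as 665/615 nm ratio.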

[19] = target: D(2) dopamine receptor (Homo sapiens) (UniProt P14416); assay: Dopamine D2 receptor (DRD2) small molecule agonists, cell-based qHTS assay (AID 1963594); settings: HEK293-DRD2 cAMP HTRF, agonist mode, 30 min; series mostly up to 92.4 µM; also: nearly all actives have a fitted effect of over 35% in size
Procedure, shortened: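 HEK293 cells stably expressing DRD2 were cultured 24 h at 37 C, then given Ro20-1724 (0.1 mM final) and compounds for 10 min at room temperature. NKH477 (200nM) was then added for 30 min. cAMP was read by HTRF.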

[20] = target: D(2) dopamine receptor (Homo sapiens) (UniProt P14416); assay: Dopamine D2 receptor (DRD2) small molecule antagonists, cell-based qHTS assay (AID 1963595; active = well fitted inhibition curve with a large enough effect in the signal ratio in the repeat runs, with a control signal flat; the % refers to the signal ratio); settings: HEK293-DRD2 cAMP HTRF antagonist mode; series mostly up to 92.4 µM
Procedure, shortened: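 Antagonist mode in DRD2-HEK293 cells: after compound addition with 0.1 mM Ro20-1724, cells received quinpirole (12 nM) and NKH477 (200 nM) for 30 min at room temperature; HTRF cAMP read after 1 h detection.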

Measured: Potency

Sequence of 5-hydroxytryptamine receptor 2A (Homo sapiens) (P28223 whole entry, looked up): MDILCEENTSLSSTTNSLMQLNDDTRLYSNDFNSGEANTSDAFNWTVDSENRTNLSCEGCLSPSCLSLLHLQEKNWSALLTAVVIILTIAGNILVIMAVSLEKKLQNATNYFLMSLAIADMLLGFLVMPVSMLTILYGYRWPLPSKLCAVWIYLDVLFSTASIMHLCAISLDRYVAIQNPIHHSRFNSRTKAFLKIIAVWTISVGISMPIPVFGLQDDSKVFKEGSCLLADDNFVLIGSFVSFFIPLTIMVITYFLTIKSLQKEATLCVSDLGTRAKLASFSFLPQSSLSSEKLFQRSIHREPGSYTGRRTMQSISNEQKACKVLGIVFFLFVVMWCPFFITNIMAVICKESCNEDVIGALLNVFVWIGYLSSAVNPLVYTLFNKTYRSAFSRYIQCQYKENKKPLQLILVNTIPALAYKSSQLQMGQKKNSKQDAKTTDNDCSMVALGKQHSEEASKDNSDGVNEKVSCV
Sequence of Gonadotropin-releasing hormone receptor (Homo sapiens) (P30968 whole entry, looked up): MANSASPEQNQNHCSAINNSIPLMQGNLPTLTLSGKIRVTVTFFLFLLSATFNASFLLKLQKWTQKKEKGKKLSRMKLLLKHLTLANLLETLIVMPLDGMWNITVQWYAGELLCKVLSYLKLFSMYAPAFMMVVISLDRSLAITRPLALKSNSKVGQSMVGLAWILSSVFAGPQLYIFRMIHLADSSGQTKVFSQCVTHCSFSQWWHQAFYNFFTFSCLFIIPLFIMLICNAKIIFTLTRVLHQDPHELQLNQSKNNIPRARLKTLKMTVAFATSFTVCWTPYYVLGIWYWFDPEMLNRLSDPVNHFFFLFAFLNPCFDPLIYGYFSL
Sequence of Beta-2 adrenergic receptor (Homo sapiens) (P07550 whole entry, looked up): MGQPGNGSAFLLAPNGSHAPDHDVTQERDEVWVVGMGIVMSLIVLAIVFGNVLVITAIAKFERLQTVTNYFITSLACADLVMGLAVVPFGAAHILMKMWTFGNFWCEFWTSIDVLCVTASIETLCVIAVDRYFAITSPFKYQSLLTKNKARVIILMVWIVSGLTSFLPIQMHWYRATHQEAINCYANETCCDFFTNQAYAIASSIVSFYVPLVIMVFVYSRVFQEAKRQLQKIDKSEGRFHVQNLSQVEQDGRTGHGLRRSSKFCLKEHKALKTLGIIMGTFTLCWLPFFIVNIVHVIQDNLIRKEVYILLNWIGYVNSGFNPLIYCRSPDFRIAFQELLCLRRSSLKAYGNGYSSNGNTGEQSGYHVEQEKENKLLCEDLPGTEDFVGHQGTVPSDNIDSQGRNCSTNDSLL
Sequence of D(2) dopamine receptor (Homo sapiens) (P14416 whole entry, looked up): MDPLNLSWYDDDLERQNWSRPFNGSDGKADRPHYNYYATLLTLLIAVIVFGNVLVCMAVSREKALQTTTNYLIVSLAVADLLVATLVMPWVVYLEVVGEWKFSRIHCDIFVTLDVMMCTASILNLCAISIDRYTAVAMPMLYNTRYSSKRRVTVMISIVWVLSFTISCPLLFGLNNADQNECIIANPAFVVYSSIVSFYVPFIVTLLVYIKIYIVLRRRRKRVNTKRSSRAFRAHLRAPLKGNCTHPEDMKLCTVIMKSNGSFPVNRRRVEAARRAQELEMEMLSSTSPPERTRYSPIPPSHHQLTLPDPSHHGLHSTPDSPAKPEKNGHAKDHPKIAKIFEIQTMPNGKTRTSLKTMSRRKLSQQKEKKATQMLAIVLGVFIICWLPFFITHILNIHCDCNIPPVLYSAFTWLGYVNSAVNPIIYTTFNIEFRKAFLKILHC
Sequence of KiSS-1 receptor (Homo sapiens) (Q969F8 whole entry, looked up): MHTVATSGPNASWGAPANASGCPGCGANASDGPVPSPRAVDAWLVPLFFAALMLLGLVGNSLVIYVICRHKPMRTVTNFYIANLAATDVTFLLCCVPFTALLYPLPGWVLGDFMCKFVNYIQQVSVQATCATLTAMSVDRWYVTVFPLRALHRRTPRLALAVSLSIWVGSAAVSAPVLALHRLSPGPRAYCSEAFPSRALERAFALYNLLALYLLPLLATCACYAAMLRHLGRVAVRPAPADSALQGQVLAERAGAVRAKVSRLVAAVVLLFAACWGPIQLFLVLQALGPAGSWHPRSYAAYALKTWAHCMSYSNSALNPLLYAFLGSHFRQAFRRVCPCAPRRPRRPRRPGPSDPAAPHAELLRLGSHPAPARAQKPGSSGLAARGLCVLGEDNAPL
Sequence of Muscarinic acetylcholine receptor M1 (Homo sapiens) (P11229 whole entry, looked up): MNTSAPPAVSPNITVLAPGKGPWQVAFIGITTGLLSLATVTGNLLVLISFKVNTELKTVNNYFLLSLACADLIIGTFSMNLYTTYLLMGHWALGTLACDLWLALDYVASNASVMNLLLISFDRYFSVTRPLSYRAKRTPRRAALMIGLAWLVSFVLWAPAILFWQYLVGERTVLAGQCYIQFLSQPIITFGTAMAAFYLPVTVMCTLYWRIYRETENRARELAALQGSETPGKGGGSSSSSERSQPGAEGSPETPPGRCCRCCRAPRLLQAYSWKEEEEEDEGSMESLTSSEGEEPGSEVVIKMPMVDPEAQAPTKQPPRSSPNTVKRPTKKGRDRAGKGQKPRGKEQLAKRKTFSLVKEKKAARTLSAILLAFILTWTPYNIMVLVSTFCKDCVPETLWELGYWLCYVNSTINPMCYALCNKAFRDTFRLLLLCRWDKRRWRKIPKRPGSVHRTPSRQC

CCC(=O)c1cccc(Cl)c1
inactive: all assays above

CC1OCCC1=O (centres undefined)
inactive: all assays above

C/C=C(\C)C(=O)OCC/C=C\CC
inactive: all assays above

CC1=CCC(=C(C)C)CC1
inactive: all assays above

CCCc1ccc(O)c(OC)c1
inactive: all assays above

CCCCC(CC)C(=O)OC(C)C (centres undefined)
inactive: all assays above

CC(=O)NC(=O)c1ccccc1O
not listed: [19] | [20]
inactive: all other assays above

Cc1cccc(C)c1NC(=O)c1ccc(N)cc1
inactive: all assays above

C1OCOCO1
inactive: all assays above

CCCCC/C=C/CC1CC(=O)OC1=O (centres undefined)
not listed: [19] | [20]
inactive: all other assays above

CC(=O)C=O
not listed: [20]
inactive: all other assays above

CCOc1ccc2ccccc2c1C(=O)N[C@@H]1C(=O)N2[C@@H]1SC(C)(C)[C@@H]2C(=O)O
inactive: all assays above

O=C(NCCCN1CCOCC1)c1ccc(Cl)cc1
not listed: [20]
inactive: all other assays above

CN1C(=O)N(C)C(O)C1O (centres undefined)
inactive: all assays above

CCC(C)C(=O)OC (centres undefined)
inactive: all assays above
